In the supplement of paper PMC12340641 one finds relative growth recovery data, which are given here for 49 molecules.

The structures appear in SMILES notation. Whole data set: some 1,000 compounds, median “relative growth recovery (pomalidomide 10 uM = 100%, DMSO = 0%)” near -1.6, cut for the highest 2% near 21. This is one part of a sample in which the highest values are shown more often than they occur.

The test concerns HEK293FT dCK*-IKZF1. Kind of test: relative growth recovery (pomalidomide 10 uM = 100%, DMSO = 0%); higher = more growth rescue (IKZF1 fusion degradation). The conditions noted are these: compound concentration: 5 uM; AraC concentration: 0.3 uM; overnight pretreatment + 4 days AraC. How it is done: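 Growth recovery screen of the molecular-glue-like (Specs) library. HEK293FT cells expressing a dCK*-IKZF1 fusion (primary) or dCK* alone (counter) were pretreated overnight with compound at 5 uM, then given 0.3 uM AraC for 4 days. Hoechst nuclei were counted by imaging. Primary: normalised to pomalidomide (100%) and DMSO (0%), mean of 2 replicates. Counter: normalised to no-AraC (100%) and AraC+DMSO (0%), single replicate.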
Regarding `Cc1cnc(Nc2cccc(C3CCN(C(=O)CCn4ncc5ccccc54)CC3)n2)s1`, the relative growth recovery was determined as -1.66%.

On to `COc1ccc(CCC(=O)N2CCOC(c3cccc(Nc4ncc(C)s4)n3)C2)cc1` (centres undefined), for which the relative growth recovery is 15.7%. In the case of `COc1ccc(C(=O)Nc2ccc(S(=O)(=O)Nc3ccccn3)cc2)cc1` it was -5.12%. In the case of `CCC(C)(C)C(=O)Nc1ccc(S(=O)(=O)Nc2ncccn2)cc1` it was -5.08%; in that of `CCCCCOC(=O)c1ccc(N2C(=O)c3ccc(Oc4ccc(N)cc4)cc3C2=O)cc1`, 1.57%; in that of `Cc1ccc(N2C(=O)c3ccc(Oc4ccc(N)cc4)cc3C2=O)cc1`, -1.57%. Turning to `CS(=O)(=O)NCC(=O)N1CCC(c2cccc(Nc3ncc(-c4ccccc4)s3)n2)CC1`, the relative growth recovery is -20.5%. Regarding `Cc1ccnc(NS(=O)(=O)c2ccc(NS(=O)(=O)c3ccc(F)cc3)cc2)n1`, the relative growth recovery was found to be -0.59%. The figure for `Cc1nc(Nc2cccc(C3CCCN3C(=O)CCOc3cccc(F)c3)n2)sc1C` (centres undefined) is 8.19%; for `CCC(Oc1ccccc1)C(=O)Nc1ccc(S(=O)(=O)Nc2ncccn2)cc1` (centres undefined) it is 78.9%. In the case of `COc1cc(NS(=O)(=O)c2ccc(NC(=O)C3CC3)cc2)nc(OC)n1` it was -1.71%; in that of `Cc1cnc(Nc2cccc(C3CN(C(=O)C4CC4c4ccc(Cl)cc4)CCO3)n2)s1` (centres undefined), 28.4%. As for `Cc1ccc(OCC(=O)Nc2ccc(S(=O)(=O)Nc3nc(C)cc(C)n3)cc2)cc1`, the relative growth recovery was -1.25%.

Consider `COc1cc(NS(=O)(=O)c2ccc(NC(=O)/C=C/c3ccco3)cc2)nc(OC)n1`, for which the relative growth recovery was 1.19%.

Regarding `Cn1cc(/C=C/C(=O)N2CCC(c3cc4ccccc4c(Nc4nccs4)n3)CC2)cn1`, the relative growth recovery is -18.7%.

Take `Cc1ccc2[nH]nc(C(=O)N3CCCC3c3cccc(Nc4nc(C)cs4)n3)c2c1` (centres undefined): the relative growth recovery was -0.105%.

`COCC(=O)N1CCC(c2cccc(Nc3ncc(C)s3)n2)CC1`: the relative growth recovery is -19.4%.

As to `COc1ccc(C(=O)Nc2ccc(S(=O)(=O)Nc3ncccn3)cc2)c(OC)c1`, the relative growth recovery stood at -1.31%. As to `O=C(Cc1cccs1)Nc1ccc(Oc2ccc3c(c2)C(=O)N(c2ccc(O)cc2)C3=O)cc1`, the relative growth recovery is -1.26%. In the case of `Cc1csc(Nc2cccc(C3CCCN3C(=O)Cc3ccc(F)cc3)n2)n1` (centres undefined) it was 3.22%. `COCCC(=O)N1CCC(c2cccc(Nc3ncc(C)s3)n2)CC1`: the relative growth recovery was determined as -3.65%. In the case of `Cc1cnc(Nc2cccc(C3CCCN3C(=O)CCCc3ccc(F)cc3)n2)s1` (centres undefined) it was 0.955%. `CCCc1cnc(Nc2cccc(C3CCN(C(=O)C4CCCCN4C(=O)CN(C)C)CC3)n2)s1` (centres undefined): the relative growth recovery was -2.86%.

Turning to `Cc1cnc(Nc2cccc(C3CCCN3C(=O)c3nccc4ccccc34)n2)s1` (centres undefined), the relative growth recovery was 2.39%. With `Cc1cccc(C(=O)Nc2ccc(S(=O)(=O)Nc3nc(C)cc(C)n3)cc2)c1`, the relative growth recovery was 4.85%.

In the case of `CC(Oc1ccccc1)C(=O)Nc1ccc(S(=O)(=O)Nc2ncccn2)cc1` (centres undefined), the relative growth recovery is -0.515%. As to `Cc1csc(Nc2cccc(C3CN(C(=O)CCCc4ccc(F)cc4)CCO3)n2)n1` (centres undefined), the relative growth recovery came out at 25.2%. For the molecule `Cn1nccc1/C=C/C(=O)N1CCCC(c2cc3ccccc3c(Nc3nccs3)n2)C1` (centres undefined), the relative growth recovery was -10.2%. Turning to `COc1cccc(OC)c1C(=O)N1CCOC(c2cccc(Nc3nc(C)cs3)n2)C1` (centres undefined), the relative growth recovery is 7.41%. The figure for `Cc1cnc(Nc2cccc(C3CCN(C(=O)C4(NC(=O)C(C)(C)C)CCCCC4)CC3)n2)s1` is -12.6%; for `Cc1cnc(Nc2cccc(C3CN(C(=O)CN(CCC(C)C)c4ccccc4)CCO3)n2)s1` (centres undefined) it is -3.83%; for `O=C(Nc1ccc(S(=O)(=O)Nc2ncccn2)cc1)c1ccc2c(c1)OCO2` it is -3.11%. In the case of `CCOc1ccccc1OCC(=O)Nc1ccc(S(=O)(=O)Nc2ccccn2)cc1` it was -1.77%. In the case of `Cc1cnc(Nc2cccc(C3CCN(C(=O)C45CC6CC(CC(C6)C4)C5)CC3)n2)s1` it was 1.16%; in that of `Cc1ccc(/C=C/C(=O)Nc2ccc(S(=O)(=O)Nc3ncccn3)cc2)cc1`, -2.17%. Consider `CCCOc1ccc(C(=O)Nc2ccc(S(=O)(=O)Nc3nc(C)cc(C)n3)cc2)cc1`, for which the relative growth recovery was -2.85%.

With `Cc1ccc(C)c2c1[nH]c1nc(SCC(=O)Nc3cccc(F)c3)nnc12`, the relative growth recovery was determined as -2.81%. In the case of `COC(C)(C)C(=O)N1CCCC(c2csc(Nc3ccc(C)cn3)n2)C1` (centres undefined) it was 15.9%; in that of `Cc1cnc(Nc2cccc(C(C(=O)N(C)C)C3CCN(C(=O)C4CCCCC4)CC3)n2)s1` (centres undefined), 1.65%; in that of `Cc1csc(Nc2cccc(C3CCN(CC(=O)NCc4ccccn4)CC3)n2)n1`, -8.2%. For the molecule `CC(C)(N)C(=O)N1CCC(CO)(c2cccc(Nc3ncc(-c4ccccc4)s3)n2)CC1`, the relative growth recovery was -19.1%. In the case of `O=C(O)CCOCCNc1cccc2c1C(=O)N(C1CCC(=O)NC1=O)C2=O` (centres undefined) it was -5.19%. Take `Cc1csc(Nc2cccc(C3CN(C(=O)CCOc4ccccc4C)CCO3)n2)n1` (centres undefined): the relative growth recovery came out at 62.8%. In the case of `CCC(Oc1ccccc1)C(=O)Nc1ccc(S(=O)(=O)Nc2nc(C)cc(C)n2)cc1` (centres undefined) it was -3.29%; in that of `O=[N+]([O-])c1ccc(S(=O)(=O)Nc2ccc(Cl)cn2)cc1`, -4.66%. In the case of `CC(=O)Nc1cccc(-c2csc(Nc3cccc(C)n3)n2)c1` it was 5.18%; in that of `O=C(c1cccc2ncccc12)N1CCOC(c2cccc(Nc3nccs3)n2)C1` (centres undefined), -7.12%; in that of `CC(=O)Nc1ccc(-c2csc(Nc3ccc(Cl)cn3)n2)cc1`, -2.84%. In the case of `Cc1cnc(Nc2cccc(C3CN(C(=O)CN(C(=O)CC(C)C)c4ccccc4)CCO3)n2)s1` (centres undefined), the relative growth recovery is 1.34%.
